# About 100 (0.1%) of roughly 96,000 compounds were called active.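 Rule for the calls: active = displacement above 50% at 20 µM plus a fluorescence interference ratio under 1.5; inactive = the rest.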 What follows is part of a selection rich in actives, with near analogues and random picks from the rest. Entries with a potency or affinity are not part of this list.
# Target: Bcl-2-like protein 10 (Homo sapiens) (UniProt Q9HD36)
# Assay: Bcl-B/TR3 peptide binding disruption – biochemical, fluorescence polarization, FITC-TR3 peptide, selectivity assay for Bfl-1 inhibitor project, primary screen (AID 748);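 note: plate controls were wells without compound for no effect and wells lacking Bcl-B protein for full effect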
# Conditions: FP displacement of FITC-TR3 peptide from Bcl-B; at 20 µM; stronger effect = higher value
row,Structure (SMILES),displacement
1,CCOC(=O)C1C(C#N)=C(N)OC(C)=C1c1ccncc1 (centres undefined),11.4% (inactive)
2,COc1ccc(CN2C(=O)CN(C3CCCCCC3)C(=O)C2c2ccc(F)cc2)cc1 (centres undefined),-2.9% (inactive)
3,O=C(NCN1CCN(c2ccccc2F)CC1)c1cccnc1,-3.4% (inactive)
4,Cc1cccc(N(C)S(=O)(=O)c2ccc3c(c2)CCC(=O)N3)c1,-24.5% (inactive)
5,Cc1cc(S(=O)(=O)Nc2ccccc2C(=O)O)ccc1Cl,-4.3% (inactive)
6,CCCOc1ccc(Cc2nn3c(=O)/c(=C/c4ccco4)sc3nc2=O)cc1,-5.7% (inactive)
7,CCn1c2ccccc2c2nnc(SCc3cc(=O)n4ccsc4n3)nc21,-0.4% (inactive)
8,O=C1CCSc2cccc3cccc(c23)N1,-2.2% (inactive)
9,CCCn1c(=O)c2ccccc2n2c(SCC(=O)c3ccc(F)cc3)nnc12,-0.8% (inactive)
10,Cc1cccc(OCCCC(=O)O)c1,-8.7% (inactive)
11,Cc1c(C(=O)OCC2CCCO2)[nH]c2c1C(=O)CC(c1ccc(N(C)C)cc1)C2 (centres undefined),-1.6% (inactive)
12,COc1ccc(S(=O)(=O)Cc2ccc(C(=O)N3CCc4ccccc4C3)o2)cc1,9.8% (inactive)
13,C/C(N)=C(/C#N)C(=O)COC(=O)CSc1ccc2ccccc2c1,-15.4% (inactive)
14,c1csc(Cn2c(-c3cccs3)nc3ccccc32)c1,-27.7% (inactive)
15,Cc1c(NC(=O)c2cc(-c3ccccc3)on2)c(=O)n(-c2ccccc2)n1C,1.8% (inactive)
16,Cn1c(=O)c2nnn(/N=C(\c3ccccc3)C3CC3)c2n(C)c1=O,0.7% (inactive)
17,CCOC(=O)c1cc2c(=O)n3cccc(C)c3nc2n(Cc2ccccc2Cl)c1=N,-0.7% (inactive)
18,COc1cc(C(=O)NC2CC3CCCC(C2)N3CC(=O)Nc2ccccc2)cc(OC)c1OC (centres undefined),-5.3% (inactive)
19,COc1ccc(C(=O)OCC(=O)c2ccc(C3CCCCC3)cc2)cc1,0.1% (inactive)
20,O=C(Nc1ccc(N2CCN(c3ccc(O)cc3)CC2)cc1)Oc1ccccc1,-11.2% (inactive)
21,CCOC(=O)c1ccc(NC(=O)CSc2nnc(CNC(=O)c3ccccc3F)o2)cc1,0% (inactive)
22,Nc1cc(C(=O)O)ccc1N1CCCCCC1,7% (inactive)

row,Structure (SMILES),displacement
1,Cc1c(N(C(=O)c2cc(=O)[nH]c3ccccc23)C(C)C)c(=O)n(-c2ccccc2)n1C,-10% (inactive)
2,CS(=O)(=O)N(Cc1ccc(C(=O)Nc2ccccc2Sc2ccccc2)cc1)c1ccccc1,-11.2% (inactive)
3,Cn1c(C(C#N)C(=O)c2sc3ccccc3c2Cl)nc2ccccc21 (centres undefined),-2.9% (inactive)
4,O=[N+]([O-])c1cc(/C=N\Nc2nccs2)ccc1O,107% (active)
5,O=C(CSc1ncccc1-c1nc2ccccc2[nH]1)N1CCN(c2ccccc2F)CC1,-0.6% (inactive)
6,COc1ccccc1-c1nn2c(-c3ccccc3Cl)nnc2s1,5.7% (inactive)
7,COC(=O)CCc1c(C)[nH]c(C(=O)OCc2ccccc2)c1C,-0.4% (inactive)
8,C=CCn1c(C)cc(C(=O)CSc2nnc(NC(C)C)s2)c1C,-5.7% (inactive)
9,Cc1cc(N)ccc1-n1c(C)ccc1C,-6.6% (inactive)
10,Cc1ccc(Cl)c(OCC(=O)Nc2ccc3c(c2)OCCO3)c1,1.3% (inactive)
11,O=S(=O)(c1ccc(S(=O)(=O)N2CCCN(Cc3ccccc3)C2)cc1)N1CCCCCC1,0.8% (inactive)
12,CN(C)S(=O)(=O)N(CC(=O)Nc1ccc(F)c(F)c1)c1ccccc1,18% (inactive)
13,O=C(C[n+]1ccc(C(=O)N/N=C/c2ccc(Br)cc2)cc1)c1ccccc1,43.2% (inactive)
14,Cc1cc2c(c(=O)n1CC1CCCO1)C(c1ccco1)C(C#N)=C(N)O2 (centres undefined),-1.3% (inactive)
15,CC1(C)CC(NC(=O)c2coc(=O)c(Br)c2)CC(C)(C)N1,6.4% (inactive)
16,COc1ccccc1OCC(=O)NCc1ccco1,2.1% (inactive)
17,CCCCNC(=O)C1C2C=CC3(CN(Cc4ccc(C)cc4)C(=O)C13)O2 (centres undefined),2.1% (inactive)
18,CC1Cc2nc(SCC(=O)NC3CCCCC3)n(C)c(=O)c2S1 (centres undefined),-2.6% (inactive)
19,Cc1cc(Cl)cc(Cl)c1OCC(=O)NCc1ccco1,-20.9% (inactive)
20,Cc1cc(C(=O)O)c(C)n1-c1ccccc1,-1% (inactive)
21,NC(=O)NC(CC(=O)OCC(=O)NC(=O)NCc1ccco1)c1ccc(Cl)cc1 (centres undefined),0.6% (inactive)
22,CCCn1c(=O)c2c(c3ccccc31)OC(C)C(=O)N2 (centres undefined),4.5% (inactive)

row,Structure (SMILES),displacement
1,O=C(c1cccnc1)N1CCc2ccccc21,-1.9% (inactive)
2,COC(=O)CSc1nc2sc3c(c2c(=O)n1C1CCCCC1)CCN(C)C3,-62.9% (inactive)
3,O=C(N/N=C/C1C(c2ccccc2)C1(Cl)Cl)c1cccc(Br)c1 (centres undefined),-0.4% (inactive)
4,CCCCCCNc1nc(NCc2ccco2)nc(OCC)n1,-31.5% (inactive)
5,Cc1cc(NC(=O)COC(=O)C2CCN(S(=O)(=O)c3cccc(Cl)c3Cl)CC2)no1,1.9% (inactive)
6,COc1ccc(C(CNC(=O)c2ccc(S(=O)(=O)N3CCOCC3)cc2)N2CCCCC2)cc1 (centres undefined),0.7% (inactive)
7,Cc1ccc(C(C(=O)NCc2ccco2)N(C(=O)Cn2nnc3ccccc32)c2ccccc2)o1 (centres undefined),2.5% (inactive)
8,COC(=O)Cc1[nH]n(-c2nc3ccccc3s2)c(=O)c1C(C)=O,-6.8% (inactive)
9,Cn1c(=O)[nH]c(=O)c2c1nc(Br)n2CC(O)c1ccccc1 (centres undefined),6.4% (inactive)
10,O=c1[nH]c(NC2CCCCC2)nnc1Cc1ccccc1,-7% (inactive)
11,CCn1c(SCC(=O)Nc2ccc(NC(C)=O)cc2)nnc1C1CC1,-2.2% (inactive)
12,CCc1ccc(-n2nc3ccc(NC(=O)c4ccc5c(c4)OCO5)cc3n2)cc1,-1% (inactive)
13,CCCN=C(C)c1c(-c2ccccc2)[nH]n(-c2nc3ccccc3s2)c1=O,-6.3% (inactive)
14,Cc1ccc(CNC(=O)CCn2nc(-c3ccc(Cl)cc3)ccc2=O)cc1,-8.8% (inactive)
15,O=C1NC2(CCCCC2)NN1c1ccccc1,-5.6% (inactive)
16,CCOC(=O)c1cc(CC)sc1NC(=O)CCC(=O)O,1.7% (inactive)
17,CCOC(=O)CC(N)c1ccc(OC)cc1 (centres undefined),14.7% (inactive)
18,Cc1cc(=O)oc2ccc(OCC(=O)N3CCC(C)CC3)cc12,-6.2% (inactive)
19,CC(NC(=O)CSc1nnc(CC(=O)Nc2ccc(Cl)c(Cl)c2)n1C)c1ccccc1 (centres undefined),-13.6% (inactive)
20,O=C(NCCCc1ccccc1)C1CCN(c2nnc(-n3cccc3)s2)CC1,6.7% (inactive)

# — PubChem BioAssay AID748 (Sanford-Burnham Center for Chemical Genomics, 2007)
